Source: PubChem BioAssay (National Center for Advancing Translational Sciences (NCATS))
A selection: hits, their analogues and other compounds. The true share with any hit is near 3.9%.
D1 ag: human D1 receptor agonism | AID 504660 | activation, % at 2 µM | HEK293 T-REx D1 cells, calcium flux, agonist mode | 360,000 tested, 1% active; in the data active = activation above about 30%; note: 0% is about no effect
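Inducible HEK293 T-REx D1 cells, force-coupled to calcium signalling, were plated at 4000 cells/well with tetracycline and held overnight at 30 C. After no-wash calcium dye loading, compound-evoked calcium rise over 180 s flagged agonists.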
GALK inh: inhibitors of human galactokinase. AID 1868. Purified GALK, Kinase-Glo residual ATP luminescence. P51570. 270,000 tested, 0.007% active. Potency, µM (doses to about 57.5 µM), without a hit: at the highest dose activity change, negative = inhibition, hits mostly inhibitors; note: potency is the fitted concentration of half-maximal effect; % is set by controls: 0 for no effect and ±100 for the full control effect
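Quantitative HTS: GALK 5 nM, ATP 35 uM, galactose 100 uM, 1 h room temperature, then luciferase-based ATP detection.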
USP2a block: blocks human ubiquitin-specific protease USP2a. O75604. USP2 core, Ub-CHOP2 coupled fluorogenic reporter, 485/531. Potency, µM (highest dose often 38.3 µM), inactives show at the highest dose activity change, negative = inhibition, most hits filed as inhibitors. 330,000 tested, 0.01% active. AID 463254;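 note: potency is the fitted concentration of half-maximal effect; plate controls were DMSO wells for no effect and full inhibition by NEM control for full effect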
Target sequence (O75604 whole entry, looked up): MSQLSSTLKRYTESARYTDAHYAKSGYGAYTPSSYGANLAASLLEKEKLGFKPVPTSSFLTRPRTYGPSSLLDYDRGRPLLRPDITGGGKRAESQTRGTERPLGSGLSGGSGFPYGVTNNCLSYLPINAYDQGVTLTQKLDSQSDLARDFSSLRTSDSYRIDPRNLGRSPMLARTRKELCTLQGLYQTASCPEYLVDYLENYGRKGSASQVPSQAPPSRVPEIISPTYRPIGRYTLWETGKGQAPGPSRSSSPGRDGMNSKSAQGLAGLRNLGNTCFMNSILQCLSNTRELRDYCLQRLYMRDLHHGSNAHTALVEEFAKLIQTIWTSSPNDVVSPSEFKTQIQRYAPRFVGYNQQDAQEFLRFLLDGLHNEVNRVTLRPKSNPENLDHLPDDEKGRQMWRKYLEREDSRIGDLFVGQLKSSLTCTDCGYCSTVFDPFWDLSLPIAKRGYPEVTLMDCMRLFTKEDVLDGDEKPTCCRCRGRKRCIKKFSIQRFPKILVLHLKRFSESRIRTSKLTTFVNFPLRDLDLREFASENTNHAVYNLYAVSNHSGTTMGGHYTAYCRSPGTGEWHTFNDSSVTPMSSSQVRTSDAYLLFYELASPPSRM
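Cell-free coupled assay: 10nM USP2 core preincubated 30min RT with compound in Tris-HCl pH 8.0/CaCl2/CHAPS buffer, then 25nM Ub-CHOP2 and 25nM reporter substrate; fluorescence (Ex 485/Em 531) read after 60min RT, normalized to NEM inhibition, concentration-response curves fitted.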
D1 antag: antagonists of human D1 dopamine receptor | AID 504652 | HEK293 TREx D1 cells, calcium flux, dopamine EC80; active compounds read low | 360,000 tested, 3.2% active | activity change, negative = inhibition, % at 10 µM; in the data active = activity change below about -30%; note: % is set by controls: 0 for no effect and ±100 for the full control effect
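Cells carrying a force-coupled, tetracycline-inducible human D1 receptor report calcium flux. Each well gets a 10 s baseline, compound with 180 s monitoring, then an EC80 dopamine stimulus with a second 180 s kinetic read.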
Eya2 phos inh: inhibitors of human Eya2 phosphatase activity. O00167. recombinant Eya2, OMFP fluorescence dephosphorylation (OMFP is methylfluorescein phosphate). Potency, µM (titrated, usually from 76.9 µM), for inactives: top-dose activity, negative = inhibition, actives largely listed as inhibitors. 330,000 tested, 0.006% active. AID 488837; note: potency is the fitted concentration of half-maximal effect; % is set by controls: 0 for no effect and ±100 for the full control effect
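Eya2 protein (added as 0.2 uM solution) was preincubated with compound for 10 min at ambient temperature in 50 mM HEPES pH 7.5, 50 mM NaCl, 5 uM MgCl2, 0.05% BSA, 1 mM DTT. OMFP (added at 50 uM) then reacted 10 min; fluorescence read at 485/525 nm.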
D1 potentiator: enhances dopamine response at the human D1 receptor | P21728 | HEK293 TREx D1 cells, calcium flux, dopamine EC20 potentiation | potentiation, % at 10 µM | 360,000 tested, 0.036% active; in the data active = potentiation above about 30%; note: 0% is about no effect
Active calls of the source: *; ! = a repeat was not active. Unless noted, calls come from the whole dose curve; as a rule, active = well fitted inhibition curve with a large enough effect; inconclusive = small, poorly fitted or top-dose-only effect, or effect the other way; inactive = flat fitted curve, though single readings scatter.

Screening Cc1ccc(NC(=O)Cn2c(=O)n(CCCCC(=O)NCCc3ccc(Cl)cc3)c(=O)c3ccccc32)cc1 returned D1 ag -1, D1 antag -46* and D1 potentiator 2.
`O=C(Nc1cc(F)ccc1F)N1CCN(c2ccnc3cc(Cl)ccc23)CC1` gave D1 ag 11, GALK inh 1%, USP2a block 2%, D1 antag -19, Eya2 phos inh -4% and D1 potentiator -13.
For O=C(NCCc1ccc(F)cc1)c1ccc(Cl)c(S(=O)(=O)N2CCOCC2)c1 the results were D1 ag 10, USP2a block 0%, D1 antag -33*, Eya2 phos inh 14% and D1 potentiator -9.
Cc1ccc[n+](CC(=O)Nc2cc(C(F)(F)F)ccc2Cl)c1 was read as D1 ag 2, GALK inh 0%, USP2a block 3%, D1 antag 3, Eya2 phos inh 16% and D1 potentiator -3.
`COc1ccc(C(=O)NCCSCc2ccco2)cc1OC` gave D1 ag 3, GALK inh 6%, USP2a block 4%, D1 antag -34*, Eya2 phos inh 15% and D1 potentiator -8.
Screening COc1ccccc1OCc1cc(C(=O)N2CCCC(OCc3cccnc3)C2)no1 (stereo not drawn) returned D1 ag 5, GALK inh -3%, USP2a block -3%, D1 antag -36*, Eya2 phos inh -8% and D1 potentiator -2.
`O=C1c2cccc3c([N+](=O)[O-])ccc(c23)C(=O)N1c1ccc(Cl)cn1` gave D1 ag 3, GALK inh 1%, USP2a block 5%, D1 antag -49*, Eya2 phos inh 20% and D1 potentiator -8.
For COc1cccc(N2CCN(S(=O)(=O)c3cc(-c4cc(C)no4)ccc3C)CC2)c1 the results were D1 ag 1, D1 antag -6 and D1 potentiator -5.
Cc1ccc(C)c(NC(=O)C(=O)NCC(c2cccnc2)N2CCN(c3ccc(F)cc3)CC2)c1 (stereo not drawn) was read as D1 ag -2, D1 antag -11 and D1 potentiator -2.
For COc1ccc(CC(=O)NCC(c2ccc(Cl)cc2)N2CCOCC2)cc1 (stereo not drawn) the results were D1 ag -3, D1 antag -43* and D1 potentiator -1.
`O=C(Cc1ccccc1)N[C@@H](Cc1ccc(O)cc1)C(=O)O` gave D1 ag 2, GALK inh 0%, USP2a block 0%, D1 antag 15, Eya2 phos inh 8% and D1 potentiator 7.
CCC(CC)C(=O)Nc1ccncc1 was read as D1 ag 0, GALK inh 4%, USP2a block 1%, D1 antag -46*, Eya2 phos inh -8% and D1 potentiator -6.
For CCc1ccc(Nc2nc3ccccc3c3nnc(C)n23)cc1 the results were D1 ag 3, D1 antag -2 and D1 potentiator -2.
COc1cc(S(=O)(=O)N2CCN(C)CC2)ccc1Cl was read as D1 ag -3, GALK inh 0%, USP2a block 2%, D1 antag 9, Eya2 phos inh 0% and D1 potentiator -4.
For Cc1ccc(-n2ncc3c(Nc4cccc(C)c4)ncnc32)cc1 the results were D1 ag 5, D1 antag -33* and D1 potentiator -9.
For COc1ccc(CCNCC(O)COc2cccc(Br)c2)cc1 (stereo not drawn) the results were D1 ag 30*, GALK inh -1%, USP2a block -7%, D1 antag -1, Eya2 phos inh 2% and D1 potentiator 5.
`O=C(c1ccc(NC(=S)NCc2ccc(Cl)cc2)cc1)N1CCCCC1` gave D1 ag 49*, GALK inh 3%, USP2a block -1%, D1 antag -18, Eya2 phos inh -1% and D1 potentiator 0.
`Cc1ccc(N2CCCn3c2nc2c3c(=O)n(CC(=O)OCc3ccccc3)c(=O)n2C)cc1C` gave D1 ag 1, GALK inh 0%, USP2a block 0%, D1 antag -46*, Eya2 phos inh -12% and D1 potentiator -7.
`O=S(=O)(NCCCCNS(=O)(=O)c1c(F)cccc1F)c1ccc2c(c1)OCCO2` gave D1 ag 1, USP2a block -1%, D1 antag -41*!, Eya2 phos inh -6% and D1 potentiator 0.
Screening N#Cc1ccc(-c2nc3ccc(Br)cc3c(=O)n2O)cc1 returned D1 ag 3, GALK inh -1%, USP2a block 0%, D1 antag 6, Eya2 phos inh 16% and D1 potentiator 5.
Screening Cc1csc2nc(CNS(=O)(=O)c3ccc4c(c3)CCCC4)cn12 returned D1 ag 10, GALK inh 4%, USP2a block 1%, D1 antag -60*, Eya2 phos inh 15% and D1 potentiator -17.
For COc1ccc(Cn2c(-c3ccc(C)cc3)nc3c(c(=O)c4ccccc4n3C)c2=O)cc1 the results were D1 ag 39*, GALK inh -1%, USP2a block 3%, D1 antag 0, Eya2 phos inh -4% and D1 potentiator 3.
Screening COc1ccc(CCNC(=O)c2c([S-])n(-c3ccc(C)cc3)c3cccc[n+]23)cc1 returned D1 ag 1, GALK inh -5%, USP2a block 0%, D1 antag -35*, Eya2 phos inh 6% and D1 potentiator -4.
For CC1CC(C)CN(C(=O)c2ccc3c(c2)N(Cc2ccccc2)CCS3)C1 (stereo not drawn) the results were D1 ag 2, GALK inh 2%, USP2a block -1%, D1 antag -7, Eya2 phos inh -14% and D1 potentiator 7.
Screening CC(=O)c1cccc(NC(=O)COC(=O)c2ccc(S(C)(=O)=O)c([N+](=O)[O-])c2)c1 returned D1 ag 2, GALK inh 4%, USP2a block -2%, D1 antag -34*, Eya2 phos inh 3% and D1 potentiator 0.
O=[N+]([O-])c1ccccc1/C=C/CN1CCCCC1CO (stereo not drawn) was read as D1 ag 4, GALK inh 4%, USP2a block 3%, D1 antag -34*, Eya2 phos inh 2% and D1 potentiator -4.
Screening CCOc1cc(CNC(=O)c2ccc3c(c2)N(C)C(=O)C2CCCCN32)ccc1OC (stereo not drawn) returned D1 ag 0, D1 antag -11 and D1 potentiator 1.
